This passage reports growth results from PubChem BioAssay (NCI).

Each structure is given as a SMILES string. Compounds without any hit were thinned out: in the full panel of roughly 83,000, 20% have a hit.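 Assay: single dose, 48 h. Readout: percent growth (0 = no net growth; negative = cell death). Active: <10.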 A number with no mark means an inactive call. Activity calls are given as the source filed them.

Some test systems named below: DU-145 prostate; K-562 leukemia; MALME-3M melanoma; MDA-MB-231 breast; RXF 393 renal; SF-268 CNS; SF-295 CNS; SF-539 CNS; UACC-257 melanoma; M14 melanoma; HCT-15 colon; HT29 colon; SNB-75 CNS; SNB-19 CNS; U251 CNS; PC-3 prostate; SK-MEL-5 melanoma; UACC-62 melanoma; LOX IMVI melanoma; SK-MEL-28 melanoma.
Common to all, as to test: NCI-60 one-dose screen, 48 h (100 = growth as untreated, 0 = no growth, -100 = all killed)
Holding throughout (settings): 10 µM unless noted

With `C#CC#CC#CC#CC#CC#CC#CC#CC[C@@H]1OC[C@@H](COC(=O)O[C@@H](C(=O)O[C@H]2C[C@@]3(O)[C@@H](OC(=O)c4ccccc4)[C@@H]4[C@]5(OC(C)=O)CO[C@@H]5C[C@H](O)[C@@]4(C)C(=O)[C@H](OC(C)=O)C(=C2C)C3(C)C)[C@@H](NC(=O)c2ccccc2)c2ccccc2)O1`, the growth was 102% in the test on DU-145 prostate; 7.18% (active) with K-562 leukemia; 37.4% with MALME-3M melanoma; 5.64% (active) in the test with MDA-MB-231 breast; -12.3% (active) in the test with RXF 393 renal; 94.5% in the test with SF-268 CNS. For the same compound, the growth in the test with SF-295 CNS is 0.0837% (active); with SF-539 CNS it was -8.27% (active); with UACC-257 melanoma it was 95.5%; in the test on M14 melanoma it was -6.06% (active); in the test on HCT-15 colon, 11%; in the test on HT29 colon, 101%. The growth with SNB-75 CNS is 90.1%; with SNB-19 CNS, 14.9%; in the test on U251 CNS, 96.3%; with PC-3 prostate, 11.1%; with SK-MEL-5 melanoma, 22.1%; with UACC-62 melanoma it was 25.2%. Moreover, the growth in the test on LOX IMVI melanoma was 22.2%; in the test on SK-MEL-28 melanoma, 55.4%.
For the compound `COc1cc(/C=C2\CN(S(=O)(=O)c3ccccc3)C/C(=C\c3cc(CN4CCCCC4)c(O)c(OC)c3)C2=O)cc(CN2CCCCC2)c1O`, the growth in the test on DU-145 prostate is -93% (active); in the test on K-562 leukemia, -9.62% (active); in the test with MALME-3M melanoma it was -77.6% (active); in the test on MDA-MB-231 breast, -67.8% (active); in the test with RXF 393 renal, -88.3% (active); with SF-268 CNS, -20.7% (active). For the same compound, the growth with SF-295 CNS was 76.5%; in the test with SF-539 CNS it was -84.6% (active); in the test with UACC-257 melanoma it was 83.8%; in the test with M14 melanoma it was -75.2% (active); in the test with HCT-15 colon, -73.8% (active); with HT29 colon, -66.7% (active). The growth is -91.7% (active) in the test on SNB-75 CNS; -30.1% (active) in the test with SNB-19 CNS; -76.7% (active) in the test on U251 CNS; -36.3% (active) in the test with PC-3 prostate; -94.8% (active) in the test with SK-MEL-5 melanoma; 71% in the test on UACC-62 melanoma. The figures for the growth with LOX IMVI melanoma and with SK-MEL-28 melanoma were -87% (active) and -90.3% (active), respectively.
Take `C#CCNC(=O)[C@]1(C)CCC[C@@]2(C)[C@H]1CC=C1C=C(C(C)C)CC[C@@H]12`: the growth is 103% in the test on DU-145 prostate; 121% in the test with K-562 leukemia; 97.5% in the test with MALME-3M melanoma; 96.3% in the test with MDA-MB-231 breast; 120% in the test on RXF 393 renal; 89.3% in the test on SF-268 CNS. The growth was 91.6% in the test on SF-295 CNS; 108% in the test with SF-539 CNS; 110% in the test on UACC-257 melanoma; 98.6% with M14 melanoma; 94.8% in the test on HCT-15 colon; 102% in the test with HT29 colon. The growth was 86.5% with SNB-75 CNS; 101% in the test on SNB-19 CNS; 106% in the test with U251 CNS; 95.4% in the test on PC-3 prostate; 102% with SK-MEL-5 melanoma; 92.1% in the test with UACC-62 melanoma. Further, the growth in the test with LOX IMVI melanoma is 96.8%; in the test on SK-MEL-28 melanoma it was 111%.
Take `CN1CCN(Cc2ccc(NC(=O)c3cncc(C#Cc4cnc(N)c5ccc(F)cc45)c3)cc2C(F)(F)F)CC1`: the growth in the test on DU-145 prostate is 4.11% (active); with K-562 leukemia it was -63.7% (active); with MALME-3M melanoma, -17.2% (active); in the test on MDA-MB-231 breast, -58.2% (active); with RXF 393 renal it was -3.82% (active); with SF-268 CNS, 29.6%. In addition, the growth in the test with SF-295 CNS was 28.2%; with SF-539 CNS it was -3.72% (active); with UACC-257 melanoma, 47.5%; in the test on M14 melanoma it was -0.651% (active); with HCT-15 colon, -86.1% (active); with HT29 colon, -56.3% (active). For the same compound, the growth is -3.01% (active) with SNB-75 CNS; 29.4% in the test with SNB-19 CNS; -92.4% (active) in the test on U251 CNS; -21.8% (active) with SK-MEL-5 melanoma; 20.6% with UACC-62 melanoma; -90.3% (active) in the test with LOX IMVI melanoma. Further, the growth in the test on SK-MEL-28 melanoma is 34.3%.
With `CCCCC#Cc1c(I)n(C)c(=O)[nH]c1=O`, the growth was 20.8% with DU-145 prostate; -43.7% (active) in the test on K-562 leukemia; -85.4% (active) with MALME-3M melanoma; -67.7% (active) in the test on MDA-MB-231 breast; -81.7% (active) in the test with RXF 393 renal; 26.5% with SF-268 CNS. Besides, the growth in the test with SF-295 CNS is 92.3%; in the test with SF-539 CNS, 66.7%; with UACC-257 melanoma it was -48.4% (active); in the test with M14 melanoma it was -7.41% (active); in the test with HCT-15 colon it was -92.5% (active); in the test with HT29 colon it was -75.3% (active). For the same compound, the growth is 82.6% in the test with SNB-75 CNS; 99.7% in the test with SNB-19 CNS; 60.2% in the test with PC-3 prostate; 62.5% in the test with SK-MEL-5 melanoma; -13.5% (active) in the test on UACC-62 melanoma; -63.7% (active) in the test on LOX IMVI melanoma. For the same compound, in the test on SK-MEL-28 melanoma, the growth is -85.6% (active).
`COc1cc(-c2nc3c(ncc4ccc(=O)n(-c5ccccc5)c43)s2)cc(OC)c1OC`: the growth with DU-145 prostate was 80.2%; in the test with K-562 leukemia, 90.5%; in the test on MALME-3M melanoma it was 65.4%; in the test with MDA-MB-231 breast, 64.1%; with RXF 393 renal, 48.2%; with SF-268 CNS, 69.1%. Also, the growth with SF-295 CNS was 90.4%; with SF-539 CNS, 57.4%; with UACC-257 melanoma, 101%; in the test with M14 melanoma, 87.6%; in the test with HCT-15 colon, 78.6%; in the test with HT29 colon, 84.2%. The growth with SNB-75 CNS is 56%; in the test with SNB-19 CNS, 86.1%; in the test with PC-3 prostate it was 56.9%; in the test with SK-MEL-5 melanoma, 68.5%; with UACC-62 melanoma, 78.7%; with LOX IMVI melanoma it was 58.4%. Besides, the growth with SK-MEL-28 melanoma is 78.3%.
Regarding `COc1ccc(C[n+]2c3ccccc3n3c4ccc(N)cc4ccc32)c(OC)c1OC`, the growth was 81% with DU-145 prostate; 42% with K-562 leukemia; 49.6% with MALME-3M melanoma; 75.5% with MDA-MB-231 breast; 69.7% in the test on RXF 393 renal; 35% with SF-268 CNS. Besides, the growth was 65.6% in the test with SF-295 CNS; 52.2% in the test on SF-539 CNS; 3.35% (active) in the test with UACC-257 melanoma; 87.5% with M14 melanoma; 101% with HCT-15 colon; 39.2% with HT29 colon. In addition, the growth in the test on SNB-75 CNS is 61.4%; with SNB-19 CNS it was 15.5%; with U251 CNS, 8.81% (active); in the test with SK-MEL-5 melanoma, 42.6%; in the test on UACC-62 melanoma, 60.1%; in the test on LOX IMVI melanoma it was 85.2%. The growth in the test with SK-MEL-28 melanoma was 64.5%.
